# Dicer inh: human Dicer pre-microRNA cleavage inhibition; Q9UPY3; cat-ELCCA pre-miR-21 Dicer processing, chemiluminescence; hits give high values; z-score at 25 µM; actives 6% (n = 47,000); in the data active means z-score above about 3, passing the limit was not always enough;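 further: plate controls were vehicle for no effect and no enzyme for full effect; higher signal means more uncleaved substrate so more Dicer inhibition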
# * hit, by the source's call. This is one part of a sample in which hits are shown more often than they occur.
SMILES,Dicer inh
CCCn1c(Nc2nc3ccccc3n2C)nc2ccccc21,4.9*
CCCn1c(NCc2cccc(Br)c2)nc2ccccc21,1.3
N[C@@H](CCCC(=O)O)C(=O)O,0.32
Cc1ccc(S(=O)(=O)NCCc2ccc(S(N)(=O)=O)cc2)cc1,0.1
O=C1N=C(c2ccccc2)C(c2ccccc2)N1 (stereo not drawn),2.9
CCn1c(/C=C/c2c[nH]c3ccccc23)nc2ccccc2c1=O,3*
COc1ccc(Nc2nc(N)nc(CN3CCCCC3)n2)cc1,-1.1
CNC(=S)N/N=C(\C)c1ccc(C)cc1,1.1
O=C(O)c1cc2cc(Cl)cc(Br)c2oc1=O,-0.55
CCCn1c(=O)c(/C(N)=N/OC(=O)Nc2ccc(Cl)cc2)nn(-c2ccccc2)c1=O,-0.1
Cc1cc(=O)[nH]c(SCc2cn3c(C)cccc3n2)n1,4.8*
Cc1cc(C)c2c(=O)[nH]c(SCC(=O)c3ccc(O)c(O)c3)nc2n1,3.7*
Cc1ccc2nc3sc4ccc(Cl)cc4n3c(=O)c2c1,-0.55
Oc1ccccc1C/C=C/c1ccccc1,0.35
CCCOC(=O)C1=C(C)NC2=C(C(=O)CC(C)(C)C2)C1c1ccc(C(=O)OC)cc1 (stereo not drawn),-0.76
O=C(Nc1ccccc1)N(Cc1ccccc1)c1cccc2ccccc12,-2.8
CCCCC1(C2CC(=O)N(c3cc(F)ccc3F)C2=O)C(=O)N(c2ccccc2)N(c2ccccc2)C1=O (stereo not drawn),0.44
O=C(NCc1ccc(S(=O)(=O)NCCN2CCOCC2)s1)c1ccccc1,-0.59
Cc1ccc(-n2cccc2)c(NC(=S)NC(=O)c2ccccc2)c1,-1.4
Cn1c(SCc2nc(-c3ccccc3)no2)nnc1-c1cccs1,3.1*
Cc1c(CNC(=O)c2nn3c(c2Cl)NC(c2cccs2)CC3C(F)(F)F)cnn1C (stereo not drawn),1.2
Cc1ccc(N2C(=O)CSC23C(=O)Nc2ccccc23)cc1 (stereo not drawn),3.8*
CCCCCc1ccc(NC(=O)NNc2cc(C(F)(F)F)cc(C(F)(F)F)c2)cc1,-0.39
Cc1ccc(CN2C(=O)C(O)(c3c[nH]c4ccccc34)c3ccccc32)cc1 (stereo not drawn),1.8
COC(=O)c1sc(N2C(=O)c3oc4ccc(F)cc4c(=O)c3C2c2ccc(SC)cc2)nc1C (stereo not drawn),0.92
SMILES,Dicer inh
CCC(=O)Oc1ccc2c(=O)c(Oc3ccccc3Br)coc2c1,4.3*
O=C(O)c1cc2ccc3ccccc3c2s1,4.1*
CCOc1ccc2c(c1)C(=O)C(c1cc(=O)c3ccccc3[nH]1)C2=O (stereo not drawn),6.1*
COc1cccc(OC)c1/C=N/Nc1ccc([N+](=O)[O-])cn1,-0.63
Cc1ccc(-c2noc(CSc3nnc(C)n3-c3ccccc3)n2)cc1,1.1
Cc1cc2nc(Nc3ncc4c(n3)CC(c3cccs3)CC4=O)nc(C)c2cc1C (stereo not drawn),0.67
COCCOC(=O)C1=C(C)NC2=C(C(=O)CCC2)C1c1ccc(C)cc1 (stereo not drawn),-0.58
COc1nccc(C(F)(F)F)c1C(=O)Nc1c(C)cccc1C,2.6
Cn1c(=O)c2c(nc(NCCCO)n2Cc2ccccc2Cl)n(C)c1=O,1.6
CC(C)(C)C(Cc1ccccc1)C(=O)O (stereo not drawn),-0.13
COc1ccc(C(=O)/C(C#N)=N/Nc2cccc(Cl)c2Cl)cc1,8.3*
O=C(c1cccc(C(F)(F)F)c1)c1nccc2ccccc12,-0.97
CCOc1ccc(C2c3c(oc4ccccc4c3=O)C(=O)N2c2ccccn2)cc1 (stereo not drawn),2.1
CCOC(=O)C1=NN(c2ccccc2)C2(C(=O)c3ccccc3C2=O)C1c1ccc(C)cc1 (stereo not drawn),-0.57
COc1ccc(-c2nc3sc4c(c3c(=O)[nH]2)CCCC4)cc1OC,5.1*
CCOc1ccc(C2Nc3ccccc3NC3=C2C(=O)CC(c2ccccc2)C3)cc1 (stereo not drawn),3.6*
Cn1c(SCc2nc(-c3ccc(Br)cc3)no2)nnc1C1CCCCC1,0.8
O=[N+]([O-])c1c(Nc2ccc(Cl)cc2)ncnc1Nc1ccc(Cl)cc1,3.5*
CCCN1C(=O)C(=O)c2cc(Br)ccc21,-0.64
CCOC(=O)C1CCN(C(=O)N2c3ccccc3Sc3ccccc32)CC1,4.8*
Cc1cc(C)c(C#N)c(SCC(=O)Nc2nnc(-c3cccs3)s2)n1,-1.2
O=S(=O)(NCCN1CCOCC1)c1ccc(F)cc1,1
CCCN1C(=O)C(O)(CC(=O)c2c(C)n[nH]c2C)c2cc(Br)ccc21 (stereo not drawn),3.2*
O=C(CC1(O)C(=O)N(Cc2ccccc2)c2ccccc21)c1ccc(Cl)cc1 (stereo not drawn),3*
CCCc1cc(=O)[nH]c(SCc2ccc(Cl)cc2Cl)n1,-3.8
SMILES,Dicer inh
NC(=O)c1c(NC(=O)COc2ccccc2Cl)sc2c1CCCC2,-4.1
Cn1c(=O)c2c(nc(Sc3ccccc3N)n2C)n(C)c1=O,-2.6
Nc1nc(Nc2cccc(F)c2)sc1C(=O)c1ccc(F)cc1,3.2
COc1ccc(C(=O)Cc2c(O)c3ccccc3oc2=O)cc1,-0.04
O=C1CC(Nc2ccc(N3CCCCC3)cc2)C(=O)N1c1ccccc1F (stereo not drawn),3.3*
O=C(Nc1ccc2c(c1)CCO2)Nc1ccc2c(c1)CCO2,1.1
O=C(O)[C@H]1CCCN1C(=O)OCc1ccccc1,0.57
COc1ccc(O)c(C2=NN3C(C2)c2cccc(OC)c2OC3c2cccc(OC)c2OC)c1 (stereo not drawn),2.1
CNC(=S)N1CCCN(c2ccc(C#N)cn2)CC1,-0.51
COCCCn1c(SCC(=O)NNC(=O)C(Cl)Cl)nnc1-c1ccc(C(C)(C)C)cc1,-2.2
COc1ccc(Nc2n[nH]c(N)n2)cc1,5.6*
Cc1cc2n(n1)C(c1ccc(C(=O)O)cc1)Nc1c(C)cccc1-2 (stereo not drawn),2.4
COc1ccc(CNCc2cc(Br)ccc2OC)cc1,2.2
CCOc1cc(C2Nc3ccc4ccccc4c3C3=C2C(=O)CCC3)ccc1O (stereo not drawn),1.7
COc1ccc(C2NCCc3c2[nH]c2ccc(OC)cc32)cc1 (stereo not drawn),-0.66
Nc1nc(/C=C/c2ccccc2O)nc(-c2ccccc2O)n1,8
CN(C)c1cc(C(F)(F)F)nc2c(Br)c(C(C)(C)C)nn12,-1.7
CC1=C(C(=O)OCCc2ccccc2)C(c2ccc(C)cc2)C2=C(CCCC2=O)N1 (stereo not drawn),0.5
O=C(NCc1cccs1)NC(=O)c1c(Cl)cccc1Cl,-0.88
CCCOC(=O)C1=C(C)NC2=C(C(=O)CC(C)(C)C2)C1c1ccc(O)cc1 (stereo not drawn),3.8*
COc1cc(S(=O)(=O)N2CCN(Cc3ccc4c(c3)OCO4)CC2)c(OC)cc1Cl,-2.1
CCc1ccc(CN(C(=O)c2oc3cc(C)ccc3c2C)C2CCS(=O)(=O)C2)cc1 (stereo not drawn),0.89
CC(=O)NC(c1ccc(Cl)cc1)n1ccnc1 (stereo not drawn),-0.76
CC(=O)OC[C@@H]1O[C@H](n2cnc3c(=O)[nH]c(N)nc32)[C@@H](OC(C)=O)[C@H]1OC(C)=O,0.25
Cc1ccc(Nc2nc3ccccc3s2)c(C)c1,0.88
SMILES,Dicer inh
CC(C)(C)n1cnc2cc(NCc3ccco3)ccc21,2.6
CC(=O)Oc1ccc2c(=O)c(Oc3ccccc3Br)coc2c1,-0.7
CCCOC(=O)C1=C(C)NC2=C(C(=O)CC(C)(C)C2)C1c1ccc(Cl)cc1 (stereo not drawn),0.91
c1ccc2sc(NC3=NCN(Cc4ccc5c(c4)OCO5)CN3)nc2c1,2.8
NC(=O)c1ccc(-n2nnnc2SCc2ccccc2Br)cc1,4*
Cc1[nH]c2ccccc2c(=O)c1CN(C)C,-0.83
O=C(Nc1cc(C(F)(F)F)ccc1Cl)C(=S)N1CCOCC1,-0.41
CC1(C)CC(=O)C2=C(C1)c1c(ccc3ncccc13)NC2c1ccc2c(c1)OCO2 (stereo not drawn),0.63
NNC(=O)CSc1ncnc2sc3c(c12)CCCC3,-0.2
COc1ccc(CCn2cnc3cc(C(F)(F)F)ccc32)cc1OC,-1.1
CC(CC(=O)O/N=C/c1c(Cl)cccc1Cl)S(=O)(=O)c1ccc(Cl)cc1 (stereo not drawn),0.61
Cc1cc(/C=N\NC(=O)CCc2ccc(O)cc2)c2c(C)ccc(C(C)C)cc1-2,1.7
O=C(c1cc2n(n1)C(C(F)(F)F)CC(c1ccc(F)cc1)N2)N1CCCCC1 (stereo not drawn),0.84
O=C1Sc2ccc(S(=O)(=O)Nc3cccc(Cl)c3)c3cccc1c23,2.4
COc1ccc(-c2cc(=O)c3ccc(O)cc3o2)cc1,0.66

# Compound activity: PubChem BioAssay, Center for Chemical Genomics, University of Michigan
